This is an account of results in PubChem BioAssay (NCI).

The structures appear in SMILES notation. Compounds without any hit were thinned out: in the full panel of roughly 79,000, 15% have a hit. Values without a mark were called inactive. Calls of active or inactive are those of the source. Rule as the data show it: active = growth inhibition above about 70%; inactive = the rest.

Experiment [1] can be described thus: NCI Yeast Anticancer Drug Screen. Data for the rad50 strain (AID 155).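 Also: 0% = growth of vehicle-only cultures of the same strain.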 The settings on record: S. cerevisiae rad50 strain growth inhibition, stronger effect = higher value. A digest of the protocol: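 Compounds were tested on a yeast strain with an engineered DNA damage repair alteration; the reported value is growth inhibition normalised to vehicle treatment.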
A short description of experiment [2]: NCI Yeast Anticancer Drug Screen. Data for the mec2-1 strain (AID 157). The following applies: S. cerevisiae mec2-1 strain, stronger effect = higher value. A digest of the protocol: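 Cells of the genetically defined mec2-1 yeast strain are incubated with test compound. Inhibition of growth is calculated against vehicle-treated controls.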
A short description of experiment [3]: NCI Yeast Anticancer Drug Screen. Data for the sgs1 mgt1 strain (AID 161).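 Also: 0% = growth of cultures given vehicle only.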 The following applies: S. cerevisiae sgs1 mgt1 strain, stronger effect = higher value. A digest of the protocol: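 Inhibition of yeast growth, normalised to vehicle-treated controls, is reported for a strain bearing genetic alterations in DNA damage repair.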
Experiment [4] can be described thus: NCI Yeast Anticancer Drug Screen. Data for the cln2 rad14 strain (AID 165).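 Also: 0% = growth equal to vehicle treated cultures.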 The following applies: S. cerevisiae cln2 rad14 strain, stronger effect = higher value. A digest of the protocol: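 The screen exposed genetically defined yeast (cln2 rad14) to test compounds and scored growth inhibition relative to vehicle-treated controls.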
Experiment [5] can be described thus: NCI Yeast Anticancer Drug Screen. Data for the bub3 strain (AID 167). The settings on record: S. cerevisiae bub3 mutant strain, stronger effect = higher value. A digest of the protocol:
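Growth of a checkpoint-deficient yeast mutant is measured after compound exposure. Values represent inhibition relative to vehicle.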

A short description of experiment [6]: NCI Yeast Anticancer Drug Screen. Data for the mlh1 rad18 strain (AID 175). The following applies: S. cerevisiae mlh1 rad18 strain growth inhibition, stronger effect = higher value. The essentials: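 Compound-treated yeast growth, normalised to vehicle controls. Strain bears defined DNA repair mutations.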
Setting [7] is: at 5.0 µM (retest, dose inferred, filed as 0.5).
The mark [8] stands for this setting: at 50.0 µM (retest, dose inferred, filed as 5.0).

With `COc1ccc(C(C)c2cc3c(cc2OC/C(C)=N/NC(N)=O)OCO3)cc1` (configuration not stated), the growth inhibition was 61% in experiment [1] (setting [7]); 93% (active) in experiment [1] (setting [8]); 74.4% (active) in experiment [1] (at 50.0 µM); 43% in experiment [2] (setting [7]); 99% (active) in experiment [2] (setting [8]); 71.6% (active) in experiment [2] (at 50.0 µM). In addition, the growth inhibition in experiment [3] (setting [7]) was 41%; in experiment [3] (setting [8]), 87% (active); in experiment [3] (at 50.0 µM), 82% (active); in experiment [4] (setting [7]) it was 19%; in experiment [4] (setting [8]), 97% (active); in experiment [4] (at 50.0 µM), 19.6%. In addition, the growth inhibition in experiment [5] (setting [7]) is 58%; in experiment [5] (setting [8]), 99% (active); in experiment [5] (at 50.0 µM), 88.1% (active); in experiment [6] (setting [7]), 61%; in experiment [6] (setting [8]), 96% (active); in experiment [6] (at 50.0 µM), 90.3% (active).

For `CC(C)(C)CC(C)(C)N[P+](NC(C)(C)CC(C)(C)C)(NC(C)(C)CC(C)(C)C)NC(C)(C)CC(C)(C)C`, the growth inhibition in experiment [1] (setting [7]) is 89% (active); in experiment [1] (setting [8]), 98% (active); in experiment [1] (at 50.0 µM), 83.2% (active); in experiment [2] (setting [7]), 97% (active); in experiment [2] (setting [8]), 99% (active); in experiment [2] (at 50.0 µM) it was 88.3% (active). In addition, the growth inhibition in experiment [3] (setting [7]) is 81% (active); in experiment [3] (setting [8]) it was 99% (active); in experiment [3] (at 50.0 µM) it was 91.5% (active); in experiment [4] (setting [7]), 84% (active); in experiment [4] (setting [8]), 99% (active); in experiment [4] (at 50.0 µM), 90.7% (active). Also, the growth inhibition in experiment [5] (setting [7]) was 96% (active); in experiment [5] (setting [8]) it was 99% (active); in experiment [5] (at 50.0 µM) it was 90.5% (active); in experiment [6] (setting [7]) it was 94% (active); in experiment [6] (setting [8]), 98% (active); in experiment [6] (at 50.0 µM) it was 90.7% (active).

Turning to `CN(C)c1ccc(C(=O)C2CCCC(C)(C)C2)cc1` (configuration not stated), the growth inhibition in experiment [1] (setting [7]) is 22%; in experiment [1] (setting [8]), 65%; in experiment [1] (at 50.0 µM) it was 90.7% (active); in experiment [2] (setting [7]) it was 24%; in experiment [2] (setting [8]), 78% (active); in experiment [2] (at 50.0 µM), 93.5% (active). Also, the growth inhibition in experiment [3] (setting [7]) is 13%; in experiment [3] (setting [8]), 77% (active); in experiment [3] (at 50.0 µM) it was 91.5% (active); in experiment [4] (setting [7]) it was 7%; in experiment [4] (setting [8]), 27%; in experiment [4] (at 50.0 µM) it was 88.3% (active). The growth inhibition in experiment [5] (setting [7]) was 57%; in experiment [5] (setting [8]) it was 47%; in experiment [5] (at 50.0 µM), 86.9% (active); in experiment [6] (setting [7]), 24%; in experiment [6] (setting [8]), 68%; in experiment [6] (at 50.0 µM), 94.8% (active).

With `Nc1ccc2[nH]c3ccccc3c2c1`, the growth inhibition in experiment [1] (setting [7]) is -4%; in experiment [1] (setting [8]), 6%; in experiment [1] (at 50.0 µM), 92.3% (active); in experiment [2] (setting [7]), 0%; in experiment [2] (setting [8]), 1%; in experiment [2] (at 50.0 µM) it was -17.6%. Also, the growth inhibition in experiment [3] (setting [7]) was -9%; in experiment [3] (setting [8]) it was 0%; in experiment [3] (at 50.0 µM), 40.2%; in experiment [4] (setting [7]) it was -5%; in experiment [4] (setting [8]), 3%; in experiment [4] (at 50.0 µM) it was -38%. Moreover, the growth inhibition was -1% in experiment [5] (setting [7]); 18% in experiment [5] (setting [8]); 25.2% in experiment [5] (at 50.0 µM); 0% in experiment [6] (setting [7]); 29% in experiment [6] (setting [8]); 16.8% in experiment [6] (at 50.0 µM).

On to `Oc1ccccc1N=CC1CCCCC1`, for which the growth inhibition in experiment [1] (setting [7]) was -61%; in experiment [1] (setting [8]) it was 40%; in experiment [1] (at 50.0 µM), 69%; in experiment [2] (setting [7]) it was -27%; in experiment [2] (setting [8]), -24%; in experiment [2] (at 50.0 µM), 37.1%. The growth inhibition in experiment [3] (setting [7]) is -33%; in experiment [3] (setting [8]) it was -23%; in experiment [3] (at 50.0 µM), 28.4%; in experiment [4] (setting [7]) it was -53%; in experiment [4] (setting [8]), -31%; in experiment [4] (at 50.0 µM) it was 17%. Further, the growth inhibition was 9% in experiment [5] (setting [7]); 46% in experiment [5] (setting [8]); 74% (active) in experiment [5] (at 50.0 µM); -32% in experiment [6] (setting [7]); 20% in experiment [6] (setting [8]); 66.2% in experiment [6] (at 50.0 µM).

`CC(=O)c1cccc(NC2C(N)C(NC(=O)N(C)C)(C(C)O)C(C)(O)C2(O)COC(=O)c2c(C)cccc2O)c1` (configuration not stated): the growth inhibition in experiment [1] (setting [7]) was 42%; in experiment [1] (setting [8]), 96% (active); in experiment [1] (at 50.0 µM), 93% (active); in experiment [2] (setting [7]), 17%; in experiment [2] (setting [8]), 98% (active); in experiment [2] (at 50.0 µM), 94.5% (active). The growth inhibition is 44% in experiment [3] (setting [7]); 97% (active) in experiment [3] (setting [8]); 94.6% (active) in experiment [3] (at 50.0 µM); 21% in experiment [4] (setting [7]); 96% (active) in experiment [4] (setting [8]); 92% (active) in experiment [4] (at 50.0 µM). The growth inhibition in experiment [5] (setting [7]) was 36%; in experiment [5] (setting [8]), 98% (active); in experiment [5] (at 50.0 µM) it was 93.8% (active); in experiment [6] (setting [7]), 47%; in experiment [6] (setting [8]) it was 97% (active); in experiment [6] (at 50.0 µM) it was 93.2% (active).

Consider `O=C1C(Cl)=CC(=NCl)C=C1Cl`, for which the growth inhibition is 59% in experiment [1] (setting [7]); 83% (active) in experiment [1] (setting [8]); 89.1% (active) in experiment [1] (at 50.0 µM); 53% in experiment [2] (setting [7]); 91% (active) in experiment [2] (setting [8]); 91% (active) in experiment [2] (at 50.0 µM). In addition, the growth inhibition was 27% in experiment [3] (setting [7]); 98% (active) in experiment [3] (setting [8]); 91.9% (active) in experiment [3] (at 50.0 µM); 47% in experiment [4] (setting [7]); 100% (active) in experiment [4] (setting [8]); 85% (active) in experiment [4] (at 50.0 µM). Besides, the growth inhibition was 84% (active) in experiment [5] (setting [7]); 95% (active) in experiment [5] (setting [8]); 89.8% (active) in experiment [5] (at 50.0 µM); 28% in experiment [6] (setting [7]); 86% (active) in experiment [6] (setting [8]); 89% (active) in experiment [6] (at 50.0 µM).

Take `CN(C)Cc1ccccc1C(=O)C(=O)c1ccccc1CN(C)C`: the growth inhibition in experiment [1] (setting [7]) was -9%; in experiment [1] (setting [8]), 48%; in experiment [1] (at 50.0 µM), -3.15%; in experiment [2] (setting [7]), 1%; in experiment [2] (setting [8]), 70% (active); in experiment [2] (at 50.0 µM), 3%. For the same molecule, the growth inhibition in experiment [3] (setting [7]) is -5%; in experiment [3] (setting [8]), 3%; in experiment [3] (at 50.0 µM), -6.5%; in experiment [4] (setting [7]), 9%; in experiment [4] (setting [8]) it was 0%; in experiment [4] (at 50.0 µM) it was 46.3%. The growth inhibition in experiment [5] (setting [7]) was 10%; in experiment [5] (setting [8]), 7%; in experiment [5] (at 50.0 µM) it was 57.8%; in experiment [6] (setting [7]), -4%; in experiment [6] (setting [8]), 73% (active); in experiment [6] (at 50.0 µM), 6.45%.

For `O=C1C=CC2C(=O)c3ccccc3C(=O)C2=C1` (configuration not stated), the growth inhibition in experiment [1] (setting [7]) was 21%; in experiment [1] (setting [8]), 89% (active); in experiment [1] (at 50.0 µM) it was 73.5% (active); in experiment [2] (setting [7]), 17%; in experiment [2] (setting [8]) it was 76% (active); in experiment [2] (at 50.0 µM), 63.5%. The growth inhibition was 4% in experiment [3] (setting [7]); 72% (active) in experiment [3] (setting [8]); 56.9% in experiment [3] (at 50.0 µM); 5% in experiment [4] (setting [7]); 71% (active) in experiment [4] (setting [8]); 66.7% in experiment [4] (at 50.0 µM). Besides, the growth inhibition in experiment [5] (setting [7]) is 1%; in experiment [5] (setting [8]) it was 55%; in experiment [5] (at 50.0 µM), 45.5%; in experiment [6] (setting [7]) it was 4%; in experiment [6] (setting [8]) it was 67%; in experiment [6] (at 50.0 µM), 69.2%.
